PubChem BioAssay (Tox21)
Activity calls are given as the source filed them. The call rests on the fitted dose curve; in most records, active means well fitted curve in the direction sought with a large enough effect in the repeat runs; inconclusive means weak or mixed curves; inactive means flat fitted curve, though single readings scatter.

experiment: qHTS assay to test for compound auto fluorescence at 535 nm (green) in HEK293 cells (AID 720680); settings: green autofluorescence 485/535 nm; series mostly up to 91.3 µM; fluorescence, % of fluorescein: at the top concentration
Source text: U.S. Tox21 Program National Center for Advancing Translational Sciences [NCATS] NIH Chemical Genomics Center [NCGC] U.S. Environmental Protection Agency [EPA] National Institutes of Environmental Health Sciences [NIEHS] National Toxicology Program [NTP] U.S. Food and Drug Administration [FDA] Tox21 Assay Overview: Compound auto fluorescence often interferes with screening of the compound library against various biological targets and signaling pathways. Some of these compounds may have fluorophoric properties. Such properties may interfere with the assay outputs resulting in false positives and/or negatives. To decrease such complications and ensure the compound activities are relevant in terms of biological response, the Tox21 10K compound library was screened for auto fluorescence. From the fluorophores used as reporter signals in our screening assays, the auto fluorescence equivalencies of compounds against three fluorophores have been evaluated: Triamterene, Fluorescein and Rose Bengal sodium for blue, green and red fluorescence, respectively. The fluorescence intensities were measured using Excitation/Emission wavelengths at 405/460nm, 485/535nm and 540/590nm for blue, green and red labels, respectively. This assay includes the green fluorescence data.
Tox21 Assay Protocol Summary: 2,000 HEK293 cells in 5 uL of culture medium containing 10% dialyzed FBS per well were dispensed into black wall/clear bottom 1536-well plates using a Multidrop Combi Dispenser (Thermo Scientific). The assay plates were incubated for 4-5 hr at 37C to allow cell attachment to the well bottom, followed by the transfer of 23 nL compound or DMSO vehicle by a pintool work station (Kalypsys, San Diego, CA). After the assay plates were incubated overnight at 37C and 5% CO2, fluorescence intensities in the assay plates were measured by an Envision (PerkinElmer, Shelton, CT) plate reader using three labels for measuring blue, green and red fluorescence at […] 460, 535 and 590nm respectively.
On the % scale 0 is the no-effect control and ±100 the full control effect.

Structure (SMILES)	outcome	fluorescence, % of fluorescein
C[Si](O[Si](C)(C)C)O[Si](C)(C)C	inactive	
O=C(O)[C@H](O)[C@@H](O)[C@H](O)[C@H](O)CO	inactive	
ON=C1CCCCC1	inactive	
CCCC(C)=O	inactive	
Oc1cccc2ccccc12	inactive	
CC(=O)CC(=O)Nc1ccccc1	inactive	
CCCCOC(=O)COc1ccc(Cl)cc1Cl	inactive	
Cc1cccc(O)c1	inactive	
OCCOCCOCCO	inactive	
CC(=O)c1ccccc1	inactive	
CCCCCCCC(=O)OC	inactive	
COc1ccc(NC(C)=O)cc1N	inactive	
O=C(O)CCCC[C@@H]1SC[C@@H]2NC(=O)N[C@@H]21	inactive	
CCc1ccc(CCOc2ccc(CC3SC(=O)NC3=O)cc2)nc1 (stereo not given)	inactive	
CCCCCOC(C)=O	inactive	
O=C(O)c1ccccc1C(c1ccc(O)cc1)c1ccc(O)cc1		-0.135% (inactive)
CCCCC(CC)CO (stereo not given)	inactive	
Cc1ccc2oc(=O)ccc2c1	inactive	
CSCCC=O	inactive	
CCN(CC)CCCC(C)Nc1ccnc2cc(Cl)ccc12 (stereo not given)	inactive	

Structure (SMILES)	outcome	fluorescence, % of fluorescein
O=C(O)c1ccc(C(=O)O)cc1	inactive	
O=c1[nH]c(=O)n([C@H]2CCCO2)cc1F	inactive	
CC1=C(C)S(=O)(=O)CCS1(=O)=O	inactive	
CC(C)c1ccc(S(=O)(=O)O)cc1	inactive	
CC(C)(C)[C@@H](O)[C@@H](Cc1ccc(Cl)cc1)n1cncn1	inactive	
O=c1[nH]nnc2ccccc12	inactive	
C=C(C)C(=O)O[C@H]1C[C@@H]2CC[C@@]1(C)C2(C)C	inactive	
CCCCC(CC)COC(=O)CS (stereo not given)	inactive	
CC(C)CC(=O)CC(C)C	inactive	
O=C(O)CCCCCCCCCCC(=O)O	inactive	
CCC(O)OCCCOC (stereo not given)	inactive	
O=C(O)c1cc(O)c(O)c(O)c1	inactive	
O=C(O)CC(C(=O)O)C(CC(=O)O)C(=O)O (stereo not given)	inactive	
COc1ccc(Nc2ccccc2)c(C)c1	inactive	
CCCCN(CCCC)CCCC	inactive	
COc1ccc2cc([C@H](C)C(=O)O)ccc2c1	inactive	
O=C(Oc1ccccc1)c1ccccc1	inactive	
C[C@H]1C[C@@H]2[C@H]([C@@H](O)C[C@@]3(C)[C@H]2CC[C@]3(O)C(=O)CO)[C@@]2(C)C=CC(=O)C=C12	inactive	
O=C=NCCCCCCN=C=O	inactive	
CCOC(=O)NNc1nncc2ccccc12	inactive	
